CYP2C19 activ: human CYP2C19 activators, primary screen, biochemical, luminescence. Cytochrome P450 2C19 (Homo sapiens), P33261. recombinant CYP2C19, luciferin-H EGE luminescence; active compounds read high; 0 = fully inhibited enzyme, 1 = untreated enzyme. activation factor at 5 µM. 96,000 tested, under 10 active;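 active = activation factor of at least 2 at 5 µM in the primary screen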
Target sequence (P33261 whole entry, looked up): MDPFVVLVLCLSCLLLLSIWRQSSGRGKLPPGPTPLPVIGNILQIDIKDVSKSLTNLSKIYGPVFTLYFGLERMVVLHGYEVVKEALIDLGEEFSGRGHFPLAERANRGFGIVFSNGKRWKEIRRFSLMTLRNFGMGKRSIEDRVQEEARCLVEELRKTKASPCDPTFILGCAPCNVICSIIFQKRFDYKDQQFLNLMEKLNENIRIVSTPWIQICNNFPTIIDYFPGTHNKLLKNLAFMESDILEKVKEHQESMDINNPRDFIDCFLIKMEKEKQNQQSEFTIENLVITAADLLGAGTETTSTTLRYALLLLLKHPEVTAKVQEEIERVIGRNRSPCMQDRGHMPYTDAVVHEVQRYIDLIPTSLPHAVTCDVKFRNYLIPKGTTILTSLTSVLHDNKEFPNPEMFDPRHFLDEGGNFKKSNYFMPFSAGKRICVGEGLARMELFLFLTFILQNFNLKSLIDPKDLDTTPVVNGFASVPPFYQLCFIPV
CYP2C19 inh: blockers of cytochrome P450 2C19 activity – biochemical, luminescence, ADME assay, primary screen; inhibition, % at 5 µM; AID 778, 2007; 21% of 96,000 active; CYP2C19 Supersomes, luciferin-H EGE luminescence, 30 min; P33261;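 active = CYP2C19 inhibition above a set limit at 5 µM in the primary screen, cut at about 50% in these data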
CYP2C9 inh: blockers of cytochrome P450 2C9 activity – biochemical, luminescence, ADME assay, primary screen. P11712. CYP2C9 Supersomes, luciferin-H conversion. inhibition, % at 5 µM. 20% of 96,000 active;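 active = blocking of liver enzyme CYP2C9 beyond about 50% at 5 µM, limit read from the data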
EphB4 antag: EphB4-ephrin-B2 interaction antagonists, primary screen, biochemical, TNYL-RAW peptide probe, fluorescence polarization. Ephrin type-B receptor 4 (Homo sapiens), P54760. EphB4 LBD / TNYL-RAW-Alexa532 peptide. inhibition, % at 7 µM. 0.15% of 97,000 active;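 active = inhibition above the screen-wide mean inhibition plus 3 SD, cut at about 15% in these data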
CYP2C9 act: human CYP2C9 activators, primary screen, biochemical, luminescence | 1.4% of 96,000 active | Cytochrome P450 2C9 (Homo sapiens), P11712 | recombinant CYP2C9, luciferin-H conversion; active compounds read high; factor 1 = untreated enzyme, 0 = blocked | AID 1024, 2008 | activation factor at 5 µM;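 active = activation factor of 2 or more for CYP2C9 at a 5 µM dose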
Hits are given with their value. Shown are actives, neighbours in structure and some others; about 27% of the full set was active somewhere.

CC(O)(CS(=O)(=O)Cc1cccc(C(F)(F)F)c1)C(=O)Nc1cccc(C(F)(F)F)c1 (stereo not given) was read as CYP2C19 activ inactive, CYP2C19 inh inactive, CYP2C9 inh inactive, EphB4 antag inactive and CYP2C9 act inactive.
Cc1cc(NS(=O)(=O)c2ccc(NC(=O)c3ccco3)cc2)nc(C)n1 was read as CYP2C19 activ inactive, CYP2C19 inh inactive, CYP2C9 inh inactive, EphB4 antag inactive and CYP2C9 act inactive.
Screening CC1CCCN(C(=O)Cn2nnc(-c3cccnc3)n2)C1 (stereo not given) returned CYP2C19 activ inactive, CYP2C19 inh inactive, CYP2C9 inh inactive, EphB4 antag inactive and CYP2C9 act inactive.
Screening CCOC(=O)C1CCN(Cc2cccc(OC)c2)CC1 returned CYP2C19 activ inactive, CYP2C19 inh 77, CYP2C9 inh inactive, EphB4 antag inactive and CYP2C9 act inactive.
For COc1cccc(-n2nnc3c(=O)n(CC(=O)NC4CCCC4)cnc32)c1 the results were CYP2C19 activ inactive, CYP2C19 inh inactive, CYP2C9 inh inactive, EphB4 antag inactive and CYP2C9 act inactive.
`O=C(CCC1CCCCC1)NNC(=O)NC12CC3CC(CC(C3)C1)C2` gave CYP2C19 activ inactive, CYP2C19 inh 95, CYP2C9 inh inactive, EphB4 antag inactive and CYP2C9 act inactive.
`CCOCCCNC(=O)C1CCCN1S(=O)(=O)c1ccc(Cl)cc1` (stereo not given) gave CYP2C19 activ inactive, CYP2C19 inh inactive, CYP2C9 inh inactive, EphB4 antag inactive and CYP2C9 act inactive.
COc1ccc(N2CC(C(=O)Nc3ccccc3C(=O)NCc3ccco3)CC2=O)cc1 (stereo not given) was read as CYP2C19 activ inactive, CYP2C19 inh 66, CYP2C9 inh 84, EphB4 antag inactive and CYP2C9 act inactive.
Screening CCOc1ccccc1C1C(C#N)=C(N)SC(N)=C1C#N returned CYP2C19 activ inactive, CYP2C19 inh 51.5, CYP2C9 inh inactive, EphB4 antag inactive and CYP2C9 act inactive.
COc1ccc(C(NC(=O)C(C)(C)C)NC(=O)C(C)(C)C)cc1 was read as EphB4 antag inactive.
For COc1ccc(OCCOCCN2CCc3ccccc3C2)cc1 the results were CYP2C19 activ inactive, CYP2C19 inh 59.2, CYP2C9 inh inactive, EphB4 antag inactive and CYP2C9 act inactive.
`CCOC(=O)c1c(C2COc3ccccc3O2)csc1N` (stereo not given) gave CYP2C19 activ inactive, CYP2C19 inh 91, CYP2C9 inh 80, EphB4 antag inactive and CYP2C9 act inactive.
For OCCN1CCN(CCSc2ccccc2)CC1 the results were CYP2C19 activ inactive, CYP2C19 inh inactive, CYP2C9 inh inactive, EphB4 antag inactive and CYP2C9 act inactive.
`COc1ccc(OC)c(C2=NOC(C(=O)Nc3ccccc3SC)C2)c1` (stereo not given) gave CYP2C19 activ inactive, CYP2C19 inh 86, CYP2C9 inh inactive, EphB4 antag inactive and CYP2C9 act inactive.
`CC(C)Cc1nc(NCCN2CCOCC2)c(C#N)c2c1COC(C)(C)C2` gave CYP2C19 activ inactive, CYP2C19 inh 88.0, CYP2C9 inh 78.9, EphB4 antag inactive and CYP2C9 act inactive.
Screening CC1Cc2ccccc2N1C(=O)CN1CCc2ccccc2C1 (stereo not given) returned CYP2C19 activ inactive, CYP2C19 inh 92, CYP2C9 inh inactive and CYP2C9 act inactive.
`COc1ccc(S(=O)(=O)N(CCCN2CCCC2=O)Cc2cc3cc(C)c(C)cc3[nH]c2=O)cc1` gave CYP2C19 activ inactive, CYP2C19 inh inactive, CYP2C9 inh 68, EphB4 antag inactive and CYP2C9 act inactive.
For Cc1cc(N)n2ncc(-c3cccc(Br)c3)c2n1 the results were CYP2C19 activ inactive, CYP2C19 inh inactive, CYP2C9 inh 72, EphB4 antag inactive and CYP2C9 act inactive.
`Cc1ccc(C)c(/C(O)=C2\C(=O)C(=O)N(Cc3cccnc3)C2c2cccnc2)c1` (stereo not given) gave CYP2C19 activ inactive, CYP2C19 inh inactive, CYP2C9 inh 50.8, EphB4 antag inactive and CYP2C9 act inactive.
Cn1ccnc1Sc1nc(Nc2cccc(Cl)c2)nc(N2CCOCC2)n1 was read as CYP2C19 activ inactive, CYP2C19 inh inactive, CYP2C9 inh inactive, EphB4 antag inactive and CYP2C9 act inactive.
`CCc1ccccc1NC(=O)CSC1=C(C#N)C(c2ccc(O)c(OC)c2)C2=C(CCCC2=O)N1` (stereo not given) gave CYP2C19 activ inactive, CYP2C19 inh inactive, CYP2C9 inh 56 and CYP2C9 act inactive.
For O=C(CCCC(=O)OCC(F)(F)C(F)F)Nc1ccc(NC(=O)CCCC(=O)OCC(F)(F)C(F)F)cc1 the results were CYP2C19 activ inactive, CYP2C19 inh inactive, CYP2C9 inh inactive, EphB4 antag inactive and CYP2C9 act inactive.
Screening O=C1C2ON(c3ccccc3)C(c3ccccc3F)C2C(=O)N1c1ccccc1 (stereo not given) returned CYP2C19 activ inactive, CYP2C19 inh inactive, CYP2C9 inh inactive, EphB4 antag inactive and CYP2C9 act inactive.
Screening Cc1ccc(-n2nnnc2-c2cnc(-c3cccnc3)nc2C(F)(F)F)cc1 returned CYP2C19 activ inactive, CYP2C19 inh inactive, CYP2C9 inh 60, EphB4 antag inactive and CYP2C9 act inactive.
Cc1ccc(C(c2nnnn2C2CCCCC2)N(C)C2CCCCC2)cc1 (stereo not given) was read as CYP2C19 activ inactive, CYP2C19 inh inactive, CYP2C9 inh inactive, EphB4 antag inactive and CYP2C9 act inactive.
`CCOc1ccccc1N(CC(=O)NC1CCCC1)C(=O)CCCC(=O)Nc1ccccn1` gave CYP2C19 activ inactive, CYP2C19 inh inactive, CYP2C9 inh inactive, EphB4 antag inactive and CYP2C9 act inactive.
Screening CC(C)Cn1c(N)c(C(=O)NCC2CCCO2)c2nc3ccccc3nc21 (stereo not given) returned CYP2C19 activ inactive, CYP2C19 inh 65, CYP2C9 inh 85, EphB4 antag inactive and CYP2C9 act inactive.
Screening Cc1cccc(NC(=S)NC(=O)CCc2ccccc2)c1 returned CYP2C19 activ inactive, CYP2C19 inh inactive, CYP2C9 inh inactive, EphB4 antag inactive and CYP2C9 act inactive.
For CC(=O)Nc1ccc(NS(=O)(=O)c2ccc3ccccc3c2)cc1 the results were CYP2C19 activ inactive, CYP2C19 inh 99, CYP2C9 inh 75, EphB4 antag inactive and CYP2C9 act inactive.
Screening CCCC(=NCc1ccccc1)C1=C(O)C(C(=O)OC)C(C)(C)CC1=O (stereo not given) returned CYP2C19 activ inactive, CYP2C19 inh 92.8, CYP2C9 inh 63.6, EphB4 antag inactive and CYP2C9 act inactive.
`Cc1cccc(-c2cc3nc4c(c(N5CCOCC5)n3n2)CCCC4)c1` gave CYP2C19 activ inactive, CYP2C19 inh inactive, CYP2C9 inh 55, EphB4 antag inactive and CYP2C9 act inactive.
For COc1ccccc1NC(=O)CN(Cc1ccco1)C(=O)c1cccs1 the results were CYP2C19 activ inactive, CYP2C19 inh inactive, CYP2C9 inh inactive, EphB4 antag inactive and CYP2C9 act inactive.
Screening COc1ccc(S(=O)(=O)N(C)CC(=O)Nc2ccccc2OC)cc1 returned CYP2C19 activ inactive, CYP2C19 inh 73, CYP2C9 inh inactive, EphB4 antag inactive and CYP2C9 act inactive.
Screening Cc1c(/C=N/n2cnnc2)c2ccccc2n1C returned CYP2C19 activ inactive, CYP2C19 inh 76.6, CYP2C9 inh inactive, EphB4 antag inactive and CYP2C9 act inactive.
Cc1ccc(SCC(=O)O/N=C(\N)c2ccc([N+](=O)[O-])cc2)cc1 was read as CYP2C19 activ inactive, CYP2C19 inh inactive, CYP2C9 inh inactive, EphB4 antag inactive and CYP2C9 act inactive.
